Experimental data published in PubChem BioAssay AID1159580 (chemical genetic matrix, 2015).
“And” between values parts separate entries of the source, which are not always exact repeats. Equal entries are not always repeated. About 2,000 (36%) of roughly 5,500 compounds were called active. Roughly 18% stayed inconclusive and do not appear here. Rule as the data show it: active = normalized growth mostly below about 0.91 (no sharp cut-off); inconclusive = no clear call, values can overlap the other calls; inactive = mostly above about 0.92. This is one part of the list. Some structures have more than one record in an assay (separate samples or runs), and their calls can disagree.

Assay: chemical genetic growth profiling, strain panel (AID 1159580);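 also: tested at 20 µM; growth read once vehicle control cultures reached saturation at 30 °C; 1 = growth at the plate median or of vehicle wells; lower values mean less growth of the strain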
Conditions: S. cerevisiae deletion strains, growth OD

Measured: normalized growth

Cc1cc2c(C(C)C)c(O)c(O)c(C=O)c2c(O)c1-c1c(C)cc2c(C(C)C)c(O)c(O)c(C=O)c2c1O
0.824 (active) and 0.908 (inactive): locus YMR125W, strain sto1, stronger effect = lower value
0.928 (active) and 0.994 (inactive): locus YML124C, strain tub3, stronger effect = lower value
0.486 (active) and 0.903 (inactive): locus YLR418C, strain cdc73, stronger effect = lower value
0.202 (active) and 0.679 (inactive): locus YLR039C, strain RIC1, stronger effect = lower value
0.878 (active) and 0.941 (inactive): locus YMR129W, stronger effect = lower value
0.92 (active) and 0.959 (inactive): locus YLL041C, strain sdh2, stronger effect = lower value
0.545 (active) and 0.811 (inactive): locus YLR342W, strain FKS1 (second series), stronger effect = lower value
0.888 (active) and 0.949 (inactive): locus YKR026C, strain gcn3, stronger effect = lower value
0.354 (active) and 0.699 (inactive): locus YMR307W, strain GAS1, stronger effect = lower value
0.708 (active) and 0.956 (inactive): locus YLR371W, strain rom2, stronger effect = lower value
0.855 (active) and 0.958 (inactive): locus YML032C, strain rad52, stronger effect = lower value
active: locus YKL009W, strain mrt4, stronger effect = lower value 1.52 [resistant] | locus YKL085W, strain MDH1 (second series), stronger effect = lower value 1.08 [resistant] and 1.1 [resistant] | locus YKL085W, strain MDH1, stronger effect = lower value 1.08 [resistant] and 1.1 [resistant] | locus YKL160W, strain elf1, stronger effect = lower value 0.832 and 0.809 | locus YKL190W, strain CNB1, stronger effect = lower value 0.663 and 0.868 | locus YKR001C, strain vps1, stronger effect = lower value 0.486 and 0.887 | locus YLL001W, strain dnm1, stronger effect = lower value 0.724 and 0.801 | locus YLL026W, stronger effect = lower value 0.904 and 0.838 | locus YLR027C, strain aat2, stronger effect = lower value 0.78 and 0.81 | locus YLR058C, strain SHM2, stronger effect = lower value 0.685 and 0.764 | locus YLR221C, strain rsa3, stronger effect = lower value 0.751 and 0.818 | locus YLR258W, strain gsy2, stronger effect = lower value 0.855 and 0.839 | locus YLR262C, strain YPT6 (second series), stronger effect = lower value 0.216 and 0.179 | locus YLR268W, strain sec22, stronger effect = lower value 0.599 and 0.847 | locus YLR320W, strain mms22, stronger effect = lower value 0.684 and 0.651 | locus YLR330W, strain CHS5, stronger effect = lower value 0.675 and 0.883 | locus YLR342W, strain FKS1, stronger effect = lower value 0.675 and 0.786 | locus YLR357W, strain rsc2, stronger effect = lower value 0.649 and 0.719 | locus YLR370C, strain arc18, stronger effect = lower value 0.687 and 0.765 | locus YLR384C, strain iki3, stronger effect = lower value 0.809 and 0.889 | locus YML016C, strain PPZ1, stronger effect = lower value 0.73 and 0.831 | locus YML120C, strain ndi1, stronger effect = lower value 0.721 and 0.719 | locus YMR058W, strain fet3, stronger effect = lower value 0.101 and 0.125 | locus YMR205C, strain PFK2, stronger effect = lower value 0.63 and 0.655 | locus YMR223W, strain ubp8, stronger effect = lower value 0.796 and 0.898 | locus YMR231W, strain pep5, stronger effect = lower value 0.434 and 0.295
inactive: locus YJR066W, strain TOR1, stronger effect = lower value 0.993 | locus YJR075W, strain HOC1, stronger effect = lower value 0.907 | locus YKL068W, stronger effect = lower value 1.04 | locus YKR091W, strain srl3, stronger effect = lower value 0.935 and 0.943 | locus YLR102C, strain apc9, stronger effect = lower value 0.992 and 1.01 | locus YLR113W, strain HOG1, stronger effect = lower value 0.952 | locus YMR078C, strain ctf18, stronger effect = lower value 0.974 and 0.987
0.207 (active) and 0.653 (inactive): locus YLR262C, strain YPT6, stronger effect = lower value
